Data published in PubChem BioAssay (EPA / NIEHS).
Inconclusive results are not listed. The source made the active and inactive calls. How the source made its calls: active means hit-call score of the fitted dose curve at least 0.9, where 1 is the maximum; inconclusive means response in the unintended direction; inactive means score below 0.9.

tested on: rat Monoamine Oxidase, MAO-A, Peripheral (MAOAP), gene 29253; assay: NVS_ENZ_rMAOAP: NovaScreen (NVS) Enzymatic Assay for rat Monoamine Oxidase, MAO-A, Peripheral (MAOAP) (AID 2283237)
How it was run: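 Scintillation counting tracked MAO-A activity in a cell-free rat liver mitochondrial membrane prep, read 1.17 hours after compound addition. Single-point duplicate testing at 25 uM preceded concentration-response follow-up; activity was fitted relative to DMSO.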

Compound | outcome | AC50
Nc1cccc(N)c1 | inactive | 
Cc1cc(SC2=C(O)C[C@@](CCc3ccc(N)cc3)(C(C)C)OC2=O)c(C(C)(C)C)cc1CO | inactive | 
NCC1(Cc2noc(=O)[nH]2)CCCCC1 | inactive | 
C[C@]12CC[C@@H]3c4ccc(O)cc4CC[C@H]3[C@@H]1CCC2=O | inactive | 
CCCOC(=O)NCCCN(C)C | inactive | 
CN1CCN(Cc2cc(-c3ccc4[nH]c(=O)oc4c3)co2)[C@@H](c2ccc(F)cc2)C1 |  | 18.2 µM (active)
CC(C)C(=O)Nc1ccc([N+](=O)[O-])c(C(F)(F)F)c1 |  | 10.4 µM (active)
CCn1nc(C)c2c1C(=O)NCC(c1ccc(O)cc1)=N2 |  | 5.25 µM (active)

target: rat Monoamine Oxidase, MAO-B, Central (MAOBC), Maob (gene 25750) (UniProt P19643); assay: NVS_ENZ_rMAOBC: NovaScreen (NVS) Enzymatic Assay for rat Monoamine Oxidase, MAO-B, Central (MAOBC) (AID 2283238)
How it was run: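 Here MAO-B activity in rat brain preparations is quantified radiometrically, counts taken at 1.17 hours. Concentration-response runs reach 50 uM, with plate controls, and values are fitted as loss of signal from the DMSO baseline.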

Chain of rat Monoamine Oxidase, MAO-B, Central (MAOBC), Maob (gene 25750) (P19643 whole entry, looked up): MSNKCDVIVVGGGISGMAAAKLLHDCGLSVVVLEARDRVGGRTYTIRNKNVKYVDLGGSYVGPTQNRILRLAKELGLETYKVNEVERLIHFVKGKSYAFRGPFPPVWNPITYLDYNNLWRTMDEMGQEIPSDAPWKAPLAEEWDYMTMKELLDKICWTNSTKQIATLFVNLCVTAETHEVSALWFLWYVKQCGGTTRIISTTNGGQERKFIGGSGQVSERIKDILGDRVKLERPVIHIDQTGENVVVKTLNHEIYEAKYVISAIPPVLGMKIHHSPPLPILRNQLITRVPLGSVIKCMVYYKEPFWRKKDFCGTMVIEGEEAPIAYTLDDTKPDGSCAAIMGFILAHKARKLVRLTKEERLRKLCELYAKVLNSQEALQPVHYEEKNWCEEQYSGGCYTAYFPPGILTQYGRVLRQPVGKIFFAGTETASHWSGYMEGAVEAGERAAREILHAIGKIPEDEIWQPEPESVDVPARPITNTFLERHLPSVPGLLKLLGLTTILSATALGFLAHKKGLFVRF

Compound | outcome | AC50
O=C(O)c1cccnc1 | inactive | 
COC(=O)c1ccc(C(=O)OC)cc1 |  | 25 µM (active)
CCC(C)(C)C1CCC(O)CC1 (configuration not stated) | inactive | 
O=C(O)c1ccccc1 | inactive | 
CS(=O)(=O)OCCCCOS(C)(=O)=O | inactive | 
CCCCCCCCCCCC[N+](C)(C)C |  | 9.12 µM (active)
CN1CCN(Cc2cc(-c3ccc4[nH]c(=O)oc4c3)co2)[C@@H](c2ccc(F)cc2)C1 |  | 10.6 µM (active)
Cc1ccc(C)c(C)c1 | inactive | 
CC(O)CC(C)(C)O (configuration not stated) | inactive | 
